Most compounds without a hit are left out; they make up all but 19% or so of the library.
HT1080 IDH1KD tx – qHTS for induction of synthetic lethality in tumor cells producing 2HG: qHTS for the HT-1080-IDH1KD cell line. Potency, µM (doses to about 46.1 µM), for the others: top-dose activity, negative = toxicity, hits mostly cytotoxic. hit rate 2% among 360,000. HT-1080 IDH1 knockdown viability, ATP luminescence, 48 h;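 also: 0% = DMSO wells and -100% = cell-free medium wells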
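HT-1080-IDH1KD cells (IDH1 knocked down), 750/well in RPMI with 5% FBS, treated with compound 48 h at 37 degrees C. Viability by CellTiter-Glo luminescence, normalised to DMSO and no-cell wells; concentration-response curves classed.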
TDP1 cell CPT – qHTS for Inhibitors of human tyrosyl-DNA phosphodiesterase 1 (TDP1): qHTS in cells in presence of CPT; chicken DT40 Tdp1-/-;hTDP1 cells + 20 nM CPT, ATP luminescence, 48 h; Potency, µM (top dose mostly 46.2 µM), without a hit: at the top dose activity change, negative = growth inhibition, hits mostly inhibitors; hit rate 12% among 420,000; AID 686979, 2013; also: nearly all actives have a fitted effect of over 55% in size
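Chicken DT40 Tdp1-/- cells complemented with human TDP1, 400 cells/well, exposed to compounds plus 20 nM camptothecin for at least 48 h at 37 C; viability read as ATP content by CellTiter-Glo luminescence.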
KB-V1 cytotox – qHTS assay for MDR1-selective chemotherapeutics: Primary screen using the drug-selected MDR subline cells KB-V1; Potency, µM (highest dose often 46.1 µM), hits mostly cytotoxic; hit rate 3.4% among 400,000; KB-V1 MDR cells viability, CellTiter-Glo, 72 h; also: nearly all actives have a fitted effect of over 60% in size
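KB-V1 cells (P-gp-expressing MDR subline of KB-3-1) in phenol-red-free DMEM with 10% FBS were exposed to library compounds over a concentration series for 72 h at 37 degrees C. Viability read by CellTiter-Glo luminescence; concentration-effect curves fitted after normalization.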
HT1080NT lethal – qHTS for induction of synthetic lethality in tumor cells producing 2HG: qHTS for the HT-1080-NT fibrosarcoma cell line; HT-1080-NT fibrosarcoma viability, CellTiter-Glo ATP luminescence, 48 h; hit rate 1.6% among 360,000; Potency, µM (top dose mostly 46.1 µM), for the others: at the highest dose activity, negative = less viability, hits mostly cytotoxic;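 also: NT is the 2HG producing partner of a matched IDH1 knockdown line; 0% = DMSO-treated cells and -100% = media-only wells without cells; nearly all actives have a fitted effect of over 55% in size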
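Viability by CellTiter-Glo luminescence after 48 h compound exposure at 37C of HT-1080-NT cells (750/well, RPMI, 5% FBS). % activity scaled between DMSO wells and medium-only wells, then curve-fitted and categorized by curve class.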
TDP1 cell noCPT – qHTS for Inhibitors of human tyrosyl-DNA phosphodiesterase 1 (TDP1): qHTS in cells in absence of CPT; hit rate 15% among 420,000; DT40 Tdp1-/- hTDP1 cells, no CPT, ATP luminescence, 48 h; AID 686978, 2013; Potency, µM (top dose mostly 46.2 µM), for the others: at the top dose activity change, negative = growth inhibition, usual class: inhibitors; also: nearly all actives have a fitted effect of over 55% in size
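Compound effects on proliferation are scored in DT40 Tdp1-/-;hTDP1 cells in the absence of CPT. ATP levels (CellTiter-Glo luminescence) are recorded after a ≥48 hr, 37 °C incubation.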
KB-3-1 cytotox – qHTS assay for MDR1-selective chemotherapeutics: Primary screen using the parental adenocarcinoma cell KB-3-1; KB-3-1 viability, CellTiter-Glo ATP luminescence, 72 h; Potency, µM (series often up to 46.1 µM), actives largely listed as cytotoxic; hit rate 1.4% among 400,000; also: nearly all actives have a fitted effect of over 60% in size
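Multi-concentration cytotoxicity screen in KB-3-1 cells grown in DMEM lacking phenol red with 10% FBS. After 72 h at 37 °C with compound, ATP-dependent luminescence was recorded.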
* marks the source's active call; other numbers are inactive results; i = inactive; ? = inconclusive; . = no result given; [ ] = remark or other dose. Calls follow the shape of the dose curve; as a rule, active = well fitted curve in the direction sought with a large enough effect; inconclusive = small, poorly fitted or top-dose-only effect, or another doubt; inactive = no such curve, though single readings can be large; an effect the other way counts as inactive or inconclusive. Unless noted, % is scaled to controls: 0 for no effect and ±100 for the full control effect; potency is read from the fitted curve at half-maximal effect.

SMILES	HT1080 IDH1KD tx	TDP1 cell CPT	KB-V1 cytotox	HT1080NT lethal	TDP1 cell noCPT	KB-3-1 cytotox
CCCOc1cccc(NC(=O)c2cc(C)oc2C)c1	0%	26µM*	i	0%	16µM*	i
OC(c1ccccc1)C(NCc1ccccc1)c1ccccc1 (configuration not stated)	-15%	23µM*	?	-9%	23µM*	i
O=c1[nH]c2ccccc2nc1/C=C/c1ccc(F)cc1	-12%	?	i	-10%	?	i
O=C(Nc1cccc(C(=O)NC2CC2)c1)c1ccc(Cl)c(S(=O)(=O)N2CCOCC2)c1	-3%	-28%	?	0%	?	i
COc1ccccc1N1CCN(C(=O)c2ccncc2)CC1	1%	-9%	i	12%	?	i
O=C(Nc1ccccc1)N(O)c1ccc(Cl)cc1	9%	18µM*	i	7%	29µM*	i
Cc1cc(C(=O)COc2cccc3cccnc23)c(C)n1C	-5%	-23%	16µM*	-3%	?	i
O=S(=O)(c1ccccc1)N1CCN=C1SCc1ccccc1Cl	2%	?	i	-16%	?	i
Cc1ncc2c(c1CNC(=O)c1cncs1)CCN(C(=O)c1csc(-c3cccs3)n1)C2	.	5%[9.04 µM]	.	.	-14%	.
COc1cccc(Cn2nnc(C(=O)Nc3cc(C)ccc3OC)c2N)c1	?	26µM*	i	-16%	-26%	i
CC1=C(C(=O)N(C)C)CC(CC(=O)NCc2cccs2)C(=O)N1Cc1ccc(C(C)(C)C)cc1 (configuration not stated)	6%	?	i	4%	?	i
COc1cccc(CN(C)C(=O)c2cc(-c3ccc(F)cc3)nc3ccccc23)c1	-5%	21µM*	?	-8%	21µM*	i
C#C[C@]1(O)CC[C@H]2[C@@H]3CCc4cc(OC)ccc4[C@H]3CC[C@@]21C	-1%	0.24µM*	i	17%	21µM*	i
Cc1ccc2nc(Cl)c(C3CC(c4cccs4)=NN3C(=O)CCCC(=O)O)cc2c1 (configuration not stated)	3%	-19%	?	0%	8.2µM*	i
COc1cc(C(O)c2nc(-c3ccc(F)c(Cl)c3)cs2)ccc1F (configuration not stated)	?	?	i	?	?	i
CC1CC(=O)N(c2ccc(NCCc3ccc(O)cc3)c([N+](=O)[O-])c2)C1=O (configuration not stated)	-16%	16µM*	?	-4%	15µM*	i
COc1ccc(-c2coc3c(C(=O)NCC4CCOCC4)cccc23)c(C)c1	-15%	10µM*	?	?	10µM*	i
Oc1c(C(c2ccccn2)N2CCCCC2)cc(Cl)c2cccnc12 (configuration not stated)	16µM*	18µM*	?	15µM*	10µM*	?
CCCn1c(=O)[nH]c(=O)c2c1nc(-c1ccc(OC(F)F)c(OC)c1)n2CCOC	-2%	-24%	i	-1%	-26%	i
Cc1ccccc1-c1ccc(CN2C(C(C)C)C(=O)N(Cc3cn(CCC4OCCO4)nn3)CCS2(=O)=O)cc1 (configuration not stated)	?	?	?	?	18µM*	i
O=c1[nH]c(NCCO)nc2c1C1(CCCCC1)Cc1ccccc1-2	5%[9.24 µM]	?	i	?	?	i
CC1(C(=O)Nc2cnc3ccccc3c2)CCN1C(=O)C/C=C/c1ccccc1 (configuration not stated)	-12%	3.3µM*	i	-12%	6.5µM*	i
CC(=O)OCC(=O)C1CCC2C3CCC4=CC(=O)C=CC4(C)C3CCC12C (configuration not stated)	20%	?	16µM*	14%	?	i
CCOc1ccc(CN(C)C(=O)c2cc(S(=O)(=O)N3CCCC3)ccc2C)cc1	-6%	?	?	-3%	?	?
NC(=O)c1ccc(NC(=O)COC(=O)CC(NC(=O)c2ccccc2Cl)c2ccccc2)cc1 (configuration not stated)	16%	-3%	i	-6%	?	i
SMILES	HT1080 IDH1KD tx	TDP1 cell CPT	KB-V1 cytotox	HT1080NT lethal	TDP1 cell noCPT	KB-3-1 cytotox
Cc1ccc(NC(=O)CN2C(=O)NC3(CCCCC3C)C2=O)cc1S(=O)(=O)N1CCCCC1 (configuration not stated)	0%	?	i	-6%	?	i
N#Cc1c(Cl)cccc1N1CCSCC1	-1%	6%	23µM*	8%	-16%	?
CCN(CC)S(=O)(=O)c1cc(NC(=O)c2ccc3c(c2)NC(=O)C(C)S3)ccc1C (configuration not stated)	-21%	21µM*	?	-10%	21µM*	i
O=C(N/C=C/c1ccccc1)c1cccc([S+](=O)([O-])Nc2ccccc2F)c1	.	.	?	.	.	i
CCc1nc2ccc(C(=O)NCc3ccccc3OC)cn2c1N(CC)Cc1cccc(Br)c1	?	26µM*	16µM*	?	?	?
COc1ccc(Cn2ccnc2SCC(=O)NC2CCCC2)cc1	-8%	-28%	i	-9%	-21%	i
CC1CC(C)CN(Cc2nc(N)nc(Nc3ccc4ccccc4c3)n2)C1 (configuration not stated)	?	23µM*	?	?	21µM*	12µM*
CCCn1c(SCC(=O)NCc2ccc(C)cc2)n[nH]c1=O	-6%	-18%	i	-2%	13%	i
COC(=O)Cn1c(=NC(=O)CCS(=O)(=O)c2ccccc2)sc2c(OC)ccc(OC)c21	20%	21µM*	i	7%	?	i
Cc1ccc(S(=O)(=O)Nc2cccc(C(=O)NCC(c3ccccc3)N(C)C)c2)cc1F (configuration not stated)	-2%	-15%	i	-10%	?	i
CCCNC(=O)C1(C)CCN(C(=O)c2cccc(C(F)(F)F)c2)C1 (configuration not stated)	1%	0%	i	20%	-1%	i
O=C1/C(=C\c2cccnc2)Sc2ccccc21	?	?	i	?	21µM*	i
O=C(c1cc2ccccc2o1)N(Cc1ccco1)Cc1cccs1	0%	-21%	i	-1%	-25%	i

Source: PubChem
